Screens: PubChem BioAssay, several laboratories
14-3-3 Bad PPI: inhibitors of 14-3-3 zeta/Bad binding, primary screen, biochemical, TR-FRET, bovine 14-3-3 zeta | 14-3-3 protein zeta/delta (Bos taurus), P63103 | TR-FRET 14-3-3zeta/Dy647-pBad peptide displacement, 1 h | inhibition, % at 21.7 µM | 220,000 compounds, 0.71% hits | AID 781, 2007;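 active means inhibition above about 70%, limit read from the data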;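 further: 0% = full 14-3-3 plus peptide FRET controls and 100% = background without 14-3-3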
Mcl1-Noxa inh: Mcl-1/Noxa binding inhibitors, primary screen, biochemical, TR-FRET, 1536-well. TR-FRET Mcl-1/Noxa peptide binding, 2 h. inhibition, % at 21.7 µM. 220,000 compounds, 1.5% hits. AID 1022, 2008;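 active means compounds that cut the protein-peptide binding signal by more than 50% relative to plate controls in a single-dose test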;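 further: His-tagged Mcl-1 with rhodamine Noxa BH3 peptide and terbium anti-His antibody; 0% = Mcl-1 plus Noxa peptide wells and 100% = peptide-only wells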
eIF4E-4G inh: eIF4E–eIF4G protein interaction inhibitors, primary screen, biochemical, uHTS, TR-FRET, eIF4GI fragment | Eukaryotic translation initiation factor 4E (Mus musculus) + Eukaryotic translation … | TR-FRET eIF4E-eIF4GI(517-606) binding, 2 h | inhibition, % at 21.7 µM | 220,000 compounds, 0.37% hits | AID 782, 2007;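 further: 0% = full FRET control wells and 100% = background wells lacking eIF4GI fragment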
Mcl-1 Bim block: inhibitors of Bim peptide binding to Mcl-1, primary screen, biochemical, bead-based flow cytometry, multiplex | Induced myeloid leukemia cell differentiation protein Mcl-1 (Homo sapiens), Q07820 | Bim peptide-Mcl-1 binding | inhibition, % at 10 µM | 190,000 compounds, 0.1% hits; in the data active means inhibition above about 40%;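 further: 0% = no compound tracer wells and 100% = peptide blocker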
Mcl1-Bid inh: Mcl-1/Bid binding inhibitors, primary screen, biochemical, TR-FRET, 1536-well; TR-FRET Mcl-1/Bid-Dy647 peptide binding; 220,000 compounds, 0.97% hits; inhibition, % at 21.7 µM; Induced myeloid leukemia cell differentiation protein Mcl-1 (Homo sapiens), Q07820;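 active means compounds that cut the binding signal by more than half at the single screening dose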;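 further: His-tagged Mcl-1 with europium anti-His antibody binding Bid BH3 peptide; 0% = Mcl-1 plus peptide wells and 100% = peptide-only wells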
NCF1 inh: p47phox/p22phox peptide binding inhibitors, primary screen, biochemical, uHTS, NADPH oxidase regulatory subunit. fluorescence polarization, 2 h. inhibition, % at 24.7 µM. 220,000 compounds, 0.53% hits. AID 1274, 2008;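 further: 0% = p47phox with labelled peptide and 100% = labelled peptide alone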
Target sequence (P14598 whole entry, looked up): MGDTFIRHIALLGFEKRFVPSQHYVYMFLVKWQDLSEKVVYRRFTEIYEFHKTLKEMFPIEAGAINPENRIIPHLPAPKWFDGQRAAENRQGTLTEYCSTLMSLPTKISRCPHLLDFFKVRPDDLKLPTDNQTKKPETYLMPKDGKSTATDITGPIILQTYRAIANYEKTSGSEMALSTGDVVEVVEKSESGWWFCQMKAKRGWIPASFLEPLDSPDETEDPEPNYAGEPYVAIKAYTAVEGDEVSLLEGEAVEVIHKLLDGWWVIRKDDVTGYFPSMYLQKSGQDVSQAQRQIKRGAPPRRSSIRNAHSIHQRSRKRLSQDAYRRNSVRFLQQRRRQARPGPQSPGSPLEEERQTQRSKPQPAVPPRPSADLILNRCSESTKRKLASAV
Active calls of the source: *; nt = no result shown; ! = a repeat was not active; [ ] = another dose, or the depositor's remark. An excerpt weighted towards active compounds, which were near 3.4% of everything screened.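 How the source made its calls, unless noted: active means inhibition above about 30% (limit read from the data); inactive means the rest.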

SMILES	14-3-3 Bad PPI	Mcl1-Noxa inh	eIF4E-4G inh	Mcl-1 Bim block	Mcl1-Bid inh	NCF1 inh
Cc1ccc(OCCCCn2cnc3ccccc32)c(C)c1	67	28	-4	1	54*	3
Cc1nc(Cl)nc(N(C)c2ccccc2)c1[N+](=O)[O-]	2	-7	0	nt	0	-8
NC1=NC(=O)/C(=C\c2ccc(O)c([N+](=O)[O-])c2)S1	3	18	-2	25	-2	-11
CCOc1ccc2noc3c2c1C(=O)c1ccccc1-3	11	43	-9	0	-6	44*
COc1cc(/C=C(/C#N)c2nc3ccccc3c(=O)[nH]2)ccc1O	14	42	12	-2	70*	-47
CCCCCc1ccc(OCCC[n+]2ccccc2)c(CCCCC)c1	5	-3	2	nt	-12	-4
COC(=O)c1c(C)[nH]c(C)c1C(C)=O	-13	5	2	nt	71*	-8
CCOC1=C/C(=C/c2c(N)n3oc(C)cc3nc2=O)C=CC1=O	-8	24	4	1	-42	-7
CCOC(=O)c1c(CN2CCN(C)CC2)oc2ccc(OC)cc12	79*	12	18	-2	41	2
CNc1ccc(Br)cc(C(=O)/C=C/c2cccc(OC)c2)c1=O	26	81*	-2	8	1	-6
COc1ccc(Nc2nc(C)c3ccccc3n2)cc1	93*	17	12	-2	102*	1
Cc1sc2ncn(CC(=O)N3CCCCC3)c(=O)c2c1C	3	6	-4	1	-20	-7
CN(C)c1ccnc2sc(C(=O)c3ccc(Br)cc3)c(N)c12	-1	8	4	-2	-20	2
Cc1ccc(S(=O)(=O)N2CCC(=O)N(C(COCc3cccc(C)c3)Cc3ccccc3)CC2)cc1 (stereo not given)	7	-5	3	-2	-8	1
Clc1ccccc1OCc1nn2c(-c3ccncc3)nnc2s1	9	4	5	-2	6	-10
COc1cc(OC)c(C2CC(=O)N3CN(C)CSC3=C2C#N)cc1OC (stereo not given)	-16	9	-7	-4	-20	3
O=c1[nH]oc2cc(Cl)ccc12	-1	8	0	nt	-12	-5
Cc1ccc(NC(=O)COC(=O)c2cccc(N3C(=O)c4ccccc4C3=O)c2)cc1	-4	1	-3	nt	-61	-23
Cc1sc(NC(=O)c2ccco2)c(CN2CCN(Cc3ccccc3)CC2)c1C	-1	0	0	-2	-23	-3
COc1ccc(CN=C2NC(=O)CC(C(=O)Nc3ccc(F)cc3)S2)cc1 (stereo not given)	86*[fluorescence artefact?]	10	36*	0	-14	1
O=C1Nc2ccc(Br)cc2/C1=C/C(=O)c1ccc2c(c1)OCO2	61	105*	8	nt	72*	3
Cc1occc1C(=O)N/N=C/c1ccc(N(C)C)cc1	42	37	-1	nt	74*	-1
Cc1ccc(OC(=O)c2cc(C)nn2C(C)(C)C)cc1	0	-11	-4	nt	-16	-1
C=CCN(CC=C)C(=S)NC(=O)Cc1cccc2ccccc12	18	62*	10	0	-50	-6
Cc1ccc(/C=N/NC(=O)c2cc3c(ccc4ccccc43)o2)cc1[N+](=O)[O-]	67	26	-12	0	76*	-8
SMILES	14-3-3 Bad PPI	Mcl1-Noxa inh	eIF4E-4G inh	Mcl-1 Bim block	Mcl1-Bid inh	NCF1 inh
CCOc1cc(CNCCc2ccc(S(N)(=O)=O)cc2)ccc1OCc1ccccc1	5	16	-7	0	2	6
CC(=O)Nc1ccc(S(=O)(=O)NCc2ccc(C(=O)NCc3ccc(Cl)cc3)cc2)cc1	74*	-30	-37	2	18	12
Cc1nc2c(C)cccn2c1/C(O)=C1\C(=O)C(=O)N(CCN(C)C)C1c1ccccc1 (stereo not given)	-5	-9	0	nt	-36	-2
CN1CCN(CCC(=O)Nc2cccc(Br)c2)CC1	2	3	-12	nt	6	-3
CN(C(=O)COc1ccccc1C(=O)NCCOc1ccccc1)c1ccccc1	0	1	-2	-8	13	-3
COC(=O)c1ccc2c(c1O)C(=O)c1ccccc1C2=O	0	58*	-12	3	48	19
CC1CCCN(C2=C(NS(=O)(=O)c3ccc(Cl)cc3)C(=O)c3ccccc3C2=O)C1 (stereo not given)	6	14	1	16	-33	50*
O=C1/C(=C/c2ccc([N+](=O)[O-])cc2)C=C(c2ccccc2)N1c1ccc(O)cc1	-2	60*	-33	-3	6	56*
COC(=O)c1ccc(N2C(=O)CC(Sc3n[nH]c(C)n3)C2=O)cc1 (stereo not given)	-1	53*	4	0	-17	-16
C=CCc1cc(Cl)ccc1OCCNCCCOC	50	26	2	0	18	-7
CN(C(=O)c1ccno1)c1nnc(-c2cnccn2)s1	-1	-17	9	-1	-29	-6
O=S(=O)(Nc1cccnc1)c1cccc(Cl)c1	9	-6	5	-7	-28	-4
COc1cccc(N2CCN(C3C4CC5CC(C4)CC3C5)CC2)c1 (stereo not given)	88*	20	1	2	13	-16
N#CCC(=O)N/N=C/c1cc([N+](=O)[O-])ccc1N1CCOCC1	-5	38	-4	-1	-25	2
CCOc1cc(CNC2CCCC2)c(Cl)cc1OCC(=O)Nc1ccccc1	-4	25	-4	-5	6	2
O=C(COc1ccc(Cl)cc1)NCc1nnc(SCC(=O)N2CCCC2)o1	-3	5	-3	2	-12	0
Cc1nc(-c2ccccc2)cn(O)c1=O	72*	12	1	-2	43	0
CCOc1ccccc1Nc1nnc(C)c(=O)[nH]1	13	9	1	-5	9	-10
O=C(N/N=C/c1cccc(F)c1)c1cc(-c2ccco2)nc2ccccc12	24	91*	20	-2	-19	-40
O=[N+]([O-])c1ccc(Cl)c(S(=O)(=O)n2ccnc2)c1	3	24	-2	nt	-30	-9
COc1cccc2c(=O)c3ccccc3oc12	-5	-11	0	0	55*!	-10
O=C(NCCN1CCOCC1)c1ccc2c(c1)N(Cc1ccccc1F)C(=O)c1ccccc1S2	-19	9	0	0	-12	-14
